Screening data (PubChem BioAssay)
A selection: hits, their analogues and other compounds. The true share with any hit is near 1.1%.
HTR5A inv ag: HTR5A inverse agonists in luminescence cell assay, primary screen, counter-screen for OPRM1-OPRD1 heterodimer inverse agonist project, full-deck HTS; HTR5A cell line, inverse agonism; inhibition, % at 9.3 µM; actives 0.083% (n = 340,000); AID 504634, 2011; in the data active means inhibition mostly above about 23%, no sharp cut-off; inactive means mostly below about 18%;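 further: 0% = cells with DMSO and 100% = no-cell wells with DMSO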
HTR5A ag ctr: HTR5A agonists in luminescence cell assay, primary screen, counter-screen for OPRM1-OPRD1 heterodimer agonist project, full-deck HTS. cell-based. actives 0.61% (n = 340,000). activation, % at 9.3 µM. AID 504692, 2011. 5-hydroxytryptamine receptor 5A (Homo sapiens), P47898; in the data active means activation mostly above about 9.5%, no sharp cut-off; inactive means mostly below about 7.6%;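 further: 0% = cells with vehicle only and 100% = reference agonist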
MOR-DOR ag-1: agonists of OPRM1-OPRD1 heterodimerization, primary screen, cell-based, luminescence. AID 504326, 2011. cells. Mu-type opioid receptor (Homo sapiens) + Delta-type opioid receptor (Homo sapiens), …. actives 0.3% (n = 340,000). activation, % at 9.3 µM;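 further: 0% = vehicle-treated cells and 100% = reference agonist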
MOR-DOR inv ag: inverse agonists of MOR-DOR heterodimerization, primary screen, cell-based, luminescence. Mu-type opioid receptor (Homo sapiens) + Delta-type opioid receptor (Homo sapiens), …. cell-based MOR-DOR heterodimer luminescence, inverse agonism. inhibition, % at 9.3 µM. actives 0.21% (n = 340,000); in the data active means inhibition above about 22%, passing the limit was not always enough;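 further: 0% = cells with DMSO and 100% = wells without cells with DMSO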
MOR-DOR ag-2: OPRM1-OPRD1 heterodimerization promoters, counter-screen for HTR5A agonist project, cell-based, luminescence. U2OS counter-screen cells, complementation luminescence, 3 h. actives 13% (n = 800). activation, % at 9.3 µM. shares compounds with HTR5A ag ctr. AID 504913, 2011
HTR5A ag conf: HTR5A agonists, retest of hits, confirmation, cell-based, luminescence. shares compounds with HTR5A ag ctr. HTR5A agonist cell assay. activation, % at 9.3 µM. actives 17% (n = 800); in the data active means activation above about 17%;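 further: 0% = cells with vehicle only and 100% = full reference agonist response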
* = called active by the depositor; . = no result given. Unless noted, no stated cut-off is given here; in the data, active means activation above about 18%; inactive means the rest.

SMILES	HTR5A inv ag	HTR5A ag ctr	MOR-DOR ag-1	MOR-DOR inv ag	MOR-DOR ag-2	HTR5A ag conf
COc1ccc(C)cc1NC(=O)CSc1nnc(-c2ccc(Br)cc2)o1	-17	22*	2	-9	2	2
COc1ccc2ccccc2c1CNC(C)c1ccccc1 (stereo not given)	-6	2	-3	14	.	.
O=C(Oc1c(Cl)cc(Cl)c2cccnc12)c1ccco1	0	26*	4	-26	4	0
COc1cccc(N=C(N)N=C(N)N)c1	-43	16*	0	-2	2	2
Cn1cc(C(=O)NCC2COc3ccccc3O2)c(=O)c2cc(S(=O)(=O)N3CCCCC3)ccc21 (stereo not given)	-113	49*	1	-6	3	10
COc1ccc(Cn2c(N)c(S(=O)(=O)c3cccs3)c3nc4ccccc4nc32)cc1	-5	15*	3	-13	3	3
CCNC(=S)NNc1nncc2ccccc12	-41	16*	-3	12	36*	-3
C/C(=N\NC(=S)NCc1ccccc1)c1ccc(C)o1	-11	4	-4	21	.	.
CCOC(=O)c1sc(NNC(=O)c2ccc(F)cc2)nc1C	-3	16*	3	-14	0	-2
COc1ccc(NC(=O)CN(C)C(=O)/C=C/c2ccc(OCc3ccccc3)cc2)cc1	-51	24*	10	-83	2	1
CCOC(=O)[C@H]1[C@H]2COc3ccc(Br)cc3[C@@H]2N2C(=O)CN(Cc3ccc(F)cc3)C(=O)[C@@]12C	2	3	1	-7	.	.
O=C(Nc1ccc(N2CCN(Cc3ccccc3F)CC2)cc1)c1ccc([N+](=O)[O-])o1	-23	25*	8	-43	-2	-1
O=C(NCCc1c[nH]c2ccccc12)C(=O)NCC1OCCCN1S(=O)(=O)c1cc(F)ccc1F (stereo not given)	-151	36*	-3	14	-1	-11
Cc1nnc(SCc2ccc(C(=O)O)cc2)s1	-18	16*	-2	9	2	2
O=S(=O)(Nc1ccc(-c2ccc3nncn3n2)cc1)c1ccccc1Cl	-6	2	0	2	.	.
Cc1cc(NC(=O)c2cc(-c3ccncc3)nc3c(C)cccc23)no1	8	-4	1	-3	.	.
CCOc1ccc(-n2c(SCC(=O)Nc3ccc(CC)cc3)nc3n[nH]c(C)c3c2=N)cc1	-43	17*	10	-67	10	7
O=C(CSc1nnc(CNC(=O)c2cccs2)o1)Nc1ccc(F)cc1F	13	4	-2	11	.	.
Cc1ccc2sc(N(CCCN(C)C)C(=O)CCS(=O)(=O)c3ccccc3)nc2c1C	-57	15*	4	-21	7	10
CCN(CC)C(CNC(=O)CSc1nnnn1-c1c(C)cccc1C)c1ccco1 (stereo not given)	-55	20*	1	-6	3	29*
O=C(Nc1nccs1)c1c(O)c2c([nH]c1=O)CCCC2	11	-3	-2	11	.	.
Cn1c(SCC(=O)NC2CC2)nnc1-c1cccs1	-1	2	0	1	.	.
CC(=O)Nc1ccc2nc(NC(=O)c3cccnc3)sc2c1	-34	15*	0	-1	2	51*
COc1ccccc1C(=O)NNC(=O)c1sccc1-n1cccc1	35	-3	-2	11	.	.
COc1ccc(C(=O)OCC(=O)c2ccc(S(=O)(=O)N3CCCCC3)cc2)c(OC)c1	4	1	-1	9	.	.
COc1ccc(-n2c(C)cc(C(=O)COC(=O)c3ccc(O)cc3O)c2C)cc1	-12	15*	11	-45	7	10
CCn1cc(CN2CCC(n3nccc3NC(=O)CCOc3ccccc3)CC2)c(C)n1	5	-1	3	-14	.	.
CC(=O)Nc1sc2c(c1C(c1ccccn1)N1CCCC1)CCCC2 (stereo not given)	12	-5	-2	10	.	.
